# Structures can show the parent of a compound that is named as a salt. The campaign covered roughly 5,800 compounds. About 620 (11%) showed activity. The list comes from a sample in which actives are over-represented; it also holds similar structures and randomly drawn compounds. Unmarked numbers belong to inactive results.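 How the source made its calls: active = score above a cut-off or among the top three wells of a plate; in these data no inactive exceeds 0.85.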
# System: primary human hepatic stellate cells (donor 1)
# Assay: scaled lipid accumulation score (0 = DMSO-like, 1 = nortriptyline-like); higher = stronger HSC inactivation (lipid re-accumulation), active = hit call of the paper
# Conditions: 48 h
# [1] = library stock concentration: 1 mM
# [2] = library stock concentration: 10 mM
# [3] = library stock concentration: 3.33 mM
smiles,measurement,setting,value
CCCCC/C=C\CCCCCCCCCCCCC(=O)O [14(Z)-Eicosenoic Acid],scaled lipid accumulation score,[1],≤ 0
CN1CCN(c2ccc3nc(-c4c(N)c5c(F)cccc5[nH]c4=O)[nH]c3c2)CC1 [Dovitinib (TKI-258) Dilactic Acid],scaled lipid accumulation score,[2],0.445
CN1CCN(C(=O)c2nc3ccc(Cl)cc3[nH]2)CC1,scaled lipid accumulation score,[2],0.076
CN1CCN(c2ccc3nc(-c4c(N)c5c(F)cccc5[nH]c4=O)[nH]c3c2)CC1 [listing 1 of 2 here],scaled lipid accumulation score,library stock concentration: 80 uM,0.779
CN1CCN(c2ccc3nc(-c4c(N)c5c(F)cccc5[nH]c4=O)[nH]c3c2)CC1 [listing 2 of 2 here],scaled lipid accumulation score,library stock concentration: 400 uM,0.945 (active)
same,scaled lipid accumulation score,library stock concentration: 2 mM,1.11 (active)
same,scaled lipid accumulation score,[2],1.08 (active)
CCOc1ccc(-c2nc3ccc(-c4nc5ccc(N6CCN(C)CC6)cc5[nH]4)cc3[nH]2)cc1,scaled lipid accumulation score,library stock concentration: 8.9 mM,0.339
"CN1CCN(c2ccc3nc(-c4c(N)c5c(F)cccc5[nH]c4=O)[nH]c3c2)CC1 [Dovitinib (TKI-258, CHIR-258)]",scaled lipid accumulation score,[3],1.25 (active)
same,scaled lipid accumulation score,[2],1.13 (active)
CC(O)C(=O)O.CC(O)C(=O)O.CN1CCN(c2ccc3nc(-c4c(N)c5c(F)cccc5[nH]c4=O)[nH]c3c2)CC1 [Dovitinib (TKI-258) Dilactic Acid],scaled lipid accumulation score,[3],1.27 (active)
CC[C@@H]1Cn2c(c3nc(-c4ccccc4)nc-3n(C)c2=O)N1,scaled lipid accumulation score,[2],0.008
c1cnc2cc3c(cc2n1)[C@@H]1CNC[C@H]3C1 [Varenicline tartrate],scaled lipid accumulation score,[2],≤ 0
NC(=O)[C@@H]1CCCN1C(=O)[C@H](Cc1c[nH]cn1)NC(=O)[C@@H]1CCC(=O)N1,scaled lipid accumulation score,[2],≤ 0
CC[C@@H](C(=O)[C@@H](C)[C@@H](O)[C@H](C)CCc1ccc(C)c(O)c1C(=O)O)[C@H]1O[C@](CC)([C@H]2CC[C@](O)(CC)[C@H](C)O2)C[C@@H]1C [Lasalocid sodium salt],scaled lipid accumulation score,,0.439
CC[C@@H](C(=O)[C@@H](C)[C@@H](O)[C@H](C)CCc1ccc(C)c(O)c1C(=O)O)[C@H]1O[C@](CC)([C@H]2CC[C@](O)(CC)[C@H](C)O2)C[C@@H]1C [Lasalocid sodium],scaled lipid accumulation score,[2],0.665
COc1ccc(C2CC(c3c(O)cc(C)oc3=O)=NCCS2)c(OC)c1 (stereo unspecified),scaled lipid accumulation score,[2],0.164
CCCCC[C@](C)(O)/C=C/[C@H]1[C@H](O)CC(=O)[C@@H]1CCCCCCC(=O)O [15(S)-15-methyl Prostaglandin E1],scaled lipid accumulation score,[1],0.012
Cc1nnc(-c2ccc3occ(-c4ccc([S+](C)[O-])cc4)c3c2)o1 (stereo unspecified),scaled lipid accumulation score,[2],0.106
NC(=O)Cc1cccc(C(=O)c2ccccc2)c1N [Nepafenac],scaled lipid accumulation score,[3],≤ 0
same,scaled lipid accumulation score,[2],0.098

# Reference: the supplement of paper PMC9135407
